# From PubChem BioAssay
# Target: Fibroblast growth factor 10 (Homo sapiens) (UniProt O15520)
# Test: FGF10 binders on small-molecule microarrays, primary screen, biochemical, small-molecule microarray, 635 nm fluorescence (AID 1102)
# Conditions: FGF10 binding, fluorescence 635 nm, higher = more signal
# Fibroblast growth factor 10 (Homo sapiens), sequence (O15520 whole entry, looked up): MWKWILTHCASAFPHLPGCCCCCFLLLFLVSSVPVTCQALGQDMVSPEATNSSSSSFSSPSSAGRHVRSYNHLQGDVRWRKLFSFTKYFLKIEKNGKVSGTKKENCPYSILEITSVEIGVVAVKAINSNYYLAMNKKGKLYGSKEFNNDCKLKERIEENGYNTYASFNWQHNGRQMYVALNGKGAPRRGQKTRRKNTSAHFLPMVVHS
row,SMILES,composite z-score
1,COCCOC(=O)N1C(=O)[C@@]2(c3cc(C#CC4=CCCCC4)ccc31)[C@H](c1ccccc1OCCO)N1[C@H](c3ccccc3)[C@H](c3ccccc3)OC(=O)[C@H]1[C@@H]2C(=O)Nc1nc2ccccc2s1,1.08
2,CCCNC(=O)[C@@H]1c2ccccc2C(=O)N(C(C)C)[C@H]1c1ccc(CO)cc1,-0.342
3,CCCCO[C@H]1C[C@H]2C(I)=C[C@@H]1C(=O)[C@]21CO1,0.104
4,CC(C)(C)OC(=O)CC[C@]1(C(=O)NCC(O)CO)N=C(c2ccc(OCCCO)cc2)O[C@H]1c1ccccc1 (stereo partly specified),0.57
5,C=CC[C@]1(C(=O)O)COC(c2ccc(OCCCO)cc2)=N1,-0.0346
6,CN1C(=O)C2C=CC(C(O)c3ccccn3)N(N(c3ccccc3)c3ccccc3)C2C1=O (stereo unspecified),0.62
7,[N-]=[N+]=NCc1ccccc1C[C@@]1(C(=O)N2CCOCC2)N=C(c2ccc(OCCCO)cc2)O[C@@H]1c1ccccc1,1.03
8,CC(=O)NCCCC[C@@H]1NC(=O)[C@@H]2C[C@H](C(=O)NCCCC[N+](C)(C)C)[C@H](c3ccc(O)cc3)N2C1=O,1.33
9,C[C@H]1NC(=O)[C@@]23C(=O)N[C@@H](Cc4ccccc4)C2[C@H](C)[C@@]2(C)O[C@H]2C3/C=C/C/C=C\CNC(=O)[C@H](Cc2ccccc2)NC1=O (stereo partly specified),0.932
10,[N-]=[N+]=Nc1ccccc1C[C@]1(C(N)=O)N=C(c2ccc(OCCCO)cc2)O[C@H]1c1ccccc1N=[N+]=[N-],0.856
11,O=C1O[C@@H](c2ccccc2)[C@@H](c2ccccc2)N2[C@@H](c3ccc(O)cc3)[C@]3(C(=O)Nc4ccc(C#CC5=CCCCC5)cc43)[C@@H](C(=O)NC[C@H](O)c3ccccc3)[C@H]12,1.41
12,CCOC(=O)C1=CC[C@@H](c2ccccc2C(F)(F)F)N(S(=O)(=O)c2ccc(C)cc2)[C@H]1c1ccc(C#N)cc1,0.719
13,O[C@@H](Cc1ccccc1)[C@@H](/C=C/C1CC1)N(CC#Cc1ccccc1)Cc1cccc(Cl)c1,-1.72
14,CN(C)CCCCNC(=O)[C@@H]1C[C@@H]2C(=O)N[C@@H](Cc3ccccc3)C(=O)N2[C@@H]1c1cccc(OCCO)c1,0.407
15,COc1ccc([Si](C)(C)[C@@H]2[C@@H](CC(=O)N(CCO)Cc3ccccc3)O[C@]3(C(=O)N(c4ccccc4)c4ccccc43)[C@H]2C)cc1,0.766
16,CC=CC(O)C1C=CC2C(=O)N(c3ccccc3)C(=O)C2N1Nc1ccccc1F (stereo unspecified),0.169

row,SMILES,composite z-score
1,C=CC1c2cc(O)c(OC)cc2CCN1Cc1cc2c(cc1Br)OCO2 (stereo unspecified),-0.0398
2,CC(C)C(CO)N1C(=O)[C@@H]2C3C(=O)OCCC/C=C\[C@H]3OC23C=CCN(C(C)(C)C)C(=O)[C@@H]13 (stereo partly specified),-0.598
3,[N-]=[N+]=NCc1ccccc1C[C@@]1(C(=O)N2CCCCC2)N=C(c2ccc(OCCCO)cc2)O[C@@H]1c1ccccc1,0.384
4,O=C1C[C@@](C(=O)NCCN2CCOCC2)(c2ccc([N+](=O)[O-])cc2)[C@@H](c2ccc(CO)cc2I)N1C1CCCCC1,0.76
5,COC(=O)c1c(CC[C@@H](CO)NC(=O)N2CCC[C@H]2Cn2cc(Cc3ccccc3)nn2)oc(C(C)=O)c1C(=O)OC,0.572
6,O=C1NC(=O)C2C1C=CC(C(O)c1cccc3ccccc13)N2Nc1ccc(Cl)cc1Cl (stereo unspecified),0.46
7,N#Cc1ccc(C(O)C2C=CC3C(=O)N(c4ccccc4)C(=O)C3N2Nc2ccccc2)cc1 (stereo unspecified),0.913
8,COC(=O)[C@@]1(Cc2ccc(OC)cc2)[C@H]2c3cc(C(=O)N(C)C)n(C[C@H](O)CO)c3C[C@H]2CN1C(=O)c1ccccc1,0.376
9,COc1cc(OC)c(C(O)C2C=CC3C(=O)N(c4ccccc4)C(=O)C3N2Nc2ccccc2)cc1Br (stereo unspecified),0.247
10,COCCCNC(=O)[C@@]1(Cc2ccccc2N=[N+]=[N-])N=C(c2ccc(OCCCO)cc2)O[C@H]1c1ccccc1,0.911
11,C=C(C)C1CCC(C(O)C2C=CC3C(=O)N(C)C(=O)C3N2N2CCCCC2)CC1 (stereo unspecified),0.853
12,Cc1ccc(S[C@]2(C(=O)O)CC(=O)N(C3Cc4ccccc4C3)[C@@H]2c2ccc(CO)cc2)cc1,0.0926
13,O=C1C2C=CC(C(O)c3ccc(Br)cc3)N(Nc3ccccc3F)C2C(=O)N1c1ccccc1 (stereo unspecified),0.118
14,CC(C)(C)N1CC=CC23O[C@@H]4C=CCCOC(=O)C4[C@H]2C(=O)N(CCO)[C@@H]3C1=O (stereo partly specified),-0.385
15,C=CCNC(=O)[C@H]1[C@@H]2C(=O)O[C@@H](c3ccccc3)[C@@H](c3ccccc3)N2[C@@H](c2ccc(O)cc2)[C@]12C(=O)N(C(=O)OCCOC)c1ccccc12,1.24
